Data: PubChem BioAssay (NCATS)
Records with an inconclusive call do not appear. Where a call stands in place of a potency, no number is given. Activity calls are given as the source filed them. Calls come from the whole dose curve; as a rule, active = well fitted cell-killing curve with a large enough effect; inconclusive = small, poorly fitted or top-dose-only effect, or effect the other way; inactive = no such curve, though single readings can be large or run the other way.

What was measured:
[1] = Quantitative High-Throughput drug screen in 47 multiple myeloma cell lines against the NCATS MIPE library collection: FR4_PLB cell viability assay (AID 1918924; note: nearly all actives have a fitted effect of over 35% in size)
How it was run: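 Viability readout: CellTiter-Glo luminescence following 5 min room-temperature incubation with reagent. Prior exposure: 48 h, 37C, humidified 5% CO2, 500 cells per well.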

[2] = Quantitative High-Throughput drug screen in 47 multiple myeloma cell lines against the NCATS MIPE library collection: Delta47_JCRB cell viability assay (AID 1918925; note: nearly all actives have a fitted effect of over 45% in size)
How it was run: (§1)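 Inhibition of cell viability is measured here. Each line was plated at 500 cells per well, treated with MIPE 4.0 drugs, kept 48 hours at 37C, then assayed for ATP content by CellTiter-Glo luminescence.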

[3] = Quantitative High-Throughput drug screen in 47 multiple myeloma cell lines against the NCATS MIPE library collection: AMO1_DSMZ cell viability assay (AID 1918927; note: nearly all actives have a fitted effect of over 30% in size)
How it was run: as §1

[4] = Quantitative High-Throughput drug screen in 47 multiple myeloma cell lines against the NCATS MIPE library collection: ARP1_JJKsccF8 cell viability assay (AID 1918928; note: nearly all actives have a fitted effect of over 40% in size)
How it was run: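 Myeloma cells, 500 per well, were exposed to MIPE 4.0 drugs by pin transfer for 48 h at 37 °C, 5% CO2. Viability was read as ATP luminescence with CellTiter-Glo, normalised to DMSO-only (100%) and medium-only (0%) wells.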

[5] = Quantitative High-Throughput drug screen in 47 multiple myeloma cell lines against the NCATS MIPE library collection: EJM_DSMZ cell viability assay (AID 1918926; note: nearly all actives have a fitted effect of over 30% in size)
How it was run: as §1
Potency is the fitted concentration of half-maximal effect.

Structure (SMILES)	Potency [1]	Potency [2]	Potency [3]	Potency [4]	Potency [5]
CC(C)(O)[C@H]1CC[C@@](C)([C@H]2[C@@H](O)C[C@@]3(C)[C@@H]4C[C@H](O[C@@H]5O[C@H](CO)[C@@H](O)[C@H](O)[C@@H]5O)[C@H]5C(C)(C)[C@@H](O[C@@H]6OC[C@@H](O)[C@H](O)[C@@H]6O)CC[C@@]56C[C@@]46CC[C@]23C)O1	inactive	inactive	inactive	inactive	
NS(=O)(=O)OC[C@@H]1C[C@@H](n2ccc3c(N[C@H]4CCc5ccccc54)ncnc32)C[C@H]1O	9.35 µM (active)	0.526 µM (active)	0.296 µM (active)		
CN[C@@H]1C[C@H]2O[C@@](C)([C@H]1OC)n1c3ccccc3c3c4c(c5c6ccccc6n2c5c31)C(=O)N[C@H]4O	2.09 µM (active)	0.0469 µM (active)	0.332 µM (active)	0.833 µM (active)	
O=C(C=CC=Cc1ccc2c(c1)OCO2)N1CCCCC1	inactive		inactive		inactive
CCOC(=O)N1CCN([N+]([O-])=NOc2ccc([N+](=O)[O-])cc2C#N)CC1	0.743 µM (active)	1.05 µM (active)	1.05 µM (active)	1.05 µM (active)	
CN(N=O)C(=O)N[C@H]1C(O)OC(CO)[C@@H](O)[C@H]1O (some centres not stated)	inactive	inactive	inactive	inactive	
CNC(=O)Nc1ccc(-c2nc(N3CC4CCC(C3)O4)c3cnn(C4CCC5(CC4)OCCO5)c3n2)cc1			0.0166 µM (active)		3.32 µM (active)
CC(C)(O)CC[C@@H](O)[C@](C)(O)[C@H]1CC[C@@]2(O)C3=CC(=O)[C@@H]4C[C@@H](O)[C@@H](O)C[C@]4(C)[C@@H]3CC[C@]12C		inactive	inactive	inactive	inactive
COC(=O)C=CC(=O)OC		1.32 µM (active)	inactive		
Cc1ccc([N+](=O)[O-])cc1S(=O)(=O)N(C)N=Cc1cnc2ccc(Br)cn12	0.0166 µM (active)		0.0148 µM (active)	0.0264 µM (active)	0.0235 µM (active)
COC(=O)C1C2CC3c4[nH]c5cc(OC)ccc5c4CCN3CC2CC(OC(=O)c2cc(OC)c(OC)c(OC)c2)C1OC (configuration not stated)	3.72 µM (active)		20.9 µM (active)		
COc1ccc(CCC(=O)c2c(O)cc(O[C@@H]3O[C@H](CO)[C@@H](O)[C@H](O)[C@@H]3O[C@@H]3O[C@@H](C)[C@H](O)[C@@H](O)[C@@H]3O)cc2O)cc1O			inactive		inactive
C=C1CCC2[C@](C)(CO)C(O)CC[C@]2(C)C1CC=C1C(=O)OCC1O (some centres not stated)		inactive		inactive	inactive
C[C@H]1COc2c(N3CCN(C)CC3)c(F)cc3c(=O)c(C(=O)O)cn1c23	inactive		inactive	inactive	
OC[C@@H](O)[C@@H](O)[C@H](O)[C@@H](O)CO	inactive		5.9 µM (active)	inactive	inactive
C=C1C[C@@]2(O)O[C@@]3(C[C@H]2C(C)C)[C@H](C)CC[C@H]13		inactive	inactive	inactive	inactive
COc1cc(C)c(C=CC(C)=CC=CC(C)=CC(=O)O)c(C)c1C	inactive		inactive	inactive	
CCc1cc(C(C)=NOCc2ccc(C3CCCCC3)c(C(F)(F)F)c2)ccc1CN1CC(C(=O)O)C1		20.9 µM (active)			
C[C@H]1O[C@H](O[C@H]2[C@H](O)[C@@H](O)[C@@H](O[C@H]3[C@H](O)[C@@H](O)C(O)O[C@H]3CO)O[C@H]2CO)[C@H](O)[C@@H](O)[C@H]1N[C@H]1C=C(CO)[C@@H](O)[C@H](O)[C@@H]1O (some centres not stated)	inactive			inactive	inactive
Cn1cc(C=CC(=O)c2cccc(F)c2)cc1C=CC(=O)NO		18.7 µM (active)	18.7 µM (active)	16.6 µM (active)	
O=c1[nH]c(=O)n([C@H]2C[C@@H](O)[C@@H](CO)O2)cc1C=CBr		inactive	inactive	inactive	inactive
COC(=O)[C@@H]1[C@H]2C[C@@H]3c4[nH]c5ccccc5c4CCN3C[C@@H]2CC[C@@H]1O		inactive	inactive	inactive	inactive
C[C@]12C=CC(=O)N[C@@H]1CC[C@H]1[C@H]3CC[C@@H](C(=O)Nc4cc(C(F)(F)F)ccc4C(F)(F)F)[C@@]3(C)CC[C@@H]12	18.7 µM (active)		inactive		
CC(=O)NC(CS)C(=O)O (configuration not stated)		inactive			inactive
COc1ccc(S(=O)(=O)Nc2cc(-c3c(O)ccc4ccccc34)c(O)c3ccccc23)cc1		9.35 µM (active)	14.8 µM (active)	11.8 µM (active)	
COc1ccc2cc([S+]([O-])Cc3ncc(C)c(OC)c3C)nc2c1	inactive			inactive	inactive
O=C(NNC(=O)c1ccc(CNS(=O)(=O)c2ccc(F)c(Cl)c2)cc1)c1ccccc1	inactive		inactive	inactive	inactive
CC(=O)ON=C1C(c2c(O)[nH]c3cc(Br)ccc23)=Nc2ccccc21		5.26 µM (active)	1.87 µM (active)		11.8 µM (active)
